Reference: ChEMBL document CHEMBL1961873, “Compounds: GSK PKIS; Assays: Nanosyn kinase panel” (2012)

Experiments:
[1] = molecular target: T1, Inhibitor of nuclear factor kappa-B kinase subunit epsilon (Homo sapiens) (UniProt Q14164); conditions: at 1 µM;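 further: reported values are averaged percent inhibition figures against human IKKε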
T1 sequence (whole entry): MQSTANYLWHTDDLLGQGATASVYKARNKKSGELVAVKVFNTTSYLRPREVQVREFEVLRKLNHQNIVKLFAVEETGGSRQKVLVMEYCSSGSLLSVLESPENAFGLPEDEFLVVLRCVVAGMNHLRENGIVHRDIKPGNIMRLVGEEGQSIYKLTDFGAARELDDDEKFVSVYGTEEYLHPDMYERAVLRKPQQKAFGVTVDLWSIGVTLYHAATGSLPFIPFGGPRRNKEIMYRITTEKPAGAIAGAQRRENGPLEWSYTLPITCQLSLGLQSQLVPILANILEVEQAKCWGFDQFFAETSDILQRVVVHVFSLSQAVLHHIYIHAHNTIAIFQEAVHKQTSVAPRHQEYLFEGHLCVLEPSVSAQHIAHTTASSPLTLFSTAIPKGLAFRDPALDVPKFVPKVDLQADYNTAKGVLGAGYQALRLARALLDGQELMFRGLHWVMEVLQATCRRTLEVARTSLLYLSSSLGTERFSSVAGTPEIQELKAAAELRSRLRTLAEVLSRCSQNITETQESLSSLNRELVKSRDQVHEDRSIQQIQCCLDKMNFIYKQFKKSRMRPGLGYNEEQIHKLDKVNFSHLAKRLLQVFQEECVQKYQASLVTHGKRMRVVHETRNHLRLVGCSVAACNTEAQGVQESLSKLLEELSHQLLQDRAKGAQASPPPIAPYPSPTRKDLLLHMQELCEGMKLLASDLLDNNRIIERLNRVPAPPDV

[2] = molecular target: T2, Serine/threonine-protein kinase Nek1 (Homo sapiens) (UniProt Q96PY6); conditions: at 0.1 µM
T2 sequence (whole entry): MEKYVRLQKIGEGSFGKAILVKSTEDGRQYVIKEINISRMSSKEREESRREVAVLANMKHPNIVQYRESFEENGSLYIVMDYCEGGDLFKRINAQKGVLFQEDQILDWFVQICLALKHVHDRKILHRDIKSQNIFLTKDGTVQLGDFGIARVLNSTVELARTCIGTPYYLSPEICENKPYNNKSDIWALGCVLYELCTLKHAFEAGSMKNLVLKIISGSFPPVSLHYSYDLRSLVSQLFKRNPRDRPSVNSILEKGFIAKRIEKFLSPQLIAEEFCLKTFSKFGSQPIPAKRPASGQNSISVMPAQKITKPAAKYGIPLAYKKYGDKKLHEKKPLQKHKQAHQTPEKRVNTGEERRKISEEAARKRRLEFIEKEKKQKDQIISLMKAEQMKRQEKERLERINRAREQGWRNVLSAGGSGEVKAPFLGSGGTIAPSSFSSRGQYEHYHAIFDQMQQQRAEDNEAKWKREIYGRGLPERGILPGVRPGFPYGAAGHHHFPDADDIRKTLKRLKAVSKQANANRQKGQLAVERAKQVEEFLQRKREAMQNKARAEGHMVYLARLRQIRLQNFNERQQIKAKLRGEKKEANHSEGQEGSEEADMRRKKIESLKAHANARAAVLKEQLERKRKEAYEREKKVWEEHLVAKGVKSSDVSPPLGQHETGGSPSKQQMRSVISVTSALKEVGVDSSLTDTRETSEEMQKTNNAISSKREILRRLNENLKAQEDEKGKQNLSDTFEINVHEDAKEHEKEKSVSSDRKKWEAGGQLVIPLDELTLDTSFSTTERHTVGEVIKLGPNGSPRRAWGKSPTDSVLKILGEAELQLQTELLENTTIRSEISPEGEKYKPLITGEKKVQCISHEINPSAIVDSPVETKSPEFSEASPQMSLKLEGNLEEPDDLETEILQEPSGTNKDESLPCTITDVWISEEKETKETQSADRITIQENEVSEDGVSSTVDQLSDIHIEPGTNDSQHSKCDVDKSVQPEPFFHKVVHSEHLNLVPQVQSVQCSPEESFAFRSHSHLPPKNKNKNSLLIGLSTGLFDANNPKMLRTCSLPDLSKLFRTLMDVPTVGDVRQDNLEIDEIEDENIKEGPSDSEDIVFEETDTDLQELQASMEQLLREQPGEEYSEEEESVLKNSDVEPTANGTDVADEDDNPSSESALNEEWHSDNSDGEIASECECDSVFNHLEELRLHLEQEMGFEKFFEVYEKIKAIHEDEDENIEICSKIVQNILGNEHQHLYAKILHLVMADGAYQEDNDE

[3] = molecular target: T2, Serine/threonine-protein kinase Nek1 (Homo sapiens); conditions: at 1 µM
[4] = molecular target: T3, Serine/threonine-protein kinase Nek2 (Homo sapiens) (UniProt P51955); conditions: at 0.1 µM
T3 sequence (whole entry): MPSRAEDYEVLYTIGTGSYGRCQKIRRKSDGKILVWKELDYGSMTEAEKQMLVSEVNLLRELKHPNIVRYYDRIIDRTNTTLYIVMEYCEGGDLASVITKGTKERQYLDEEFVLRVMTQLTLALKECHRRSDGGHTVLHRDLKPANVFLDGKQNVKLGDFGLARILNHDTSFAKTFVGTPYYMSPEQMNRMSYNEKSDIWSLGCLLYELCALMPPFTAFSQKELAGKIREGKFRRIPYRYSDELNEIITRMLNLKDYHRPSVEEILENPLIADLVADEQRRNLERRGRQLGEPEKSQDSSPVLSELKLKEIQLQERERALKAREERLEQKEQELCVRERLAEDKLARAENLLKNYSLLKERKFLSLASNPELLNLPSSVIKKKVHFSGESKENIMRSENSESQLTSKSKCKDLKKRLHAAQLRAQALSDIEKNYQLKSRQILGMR

[5] = molecular target: T3, Serine/threonine-protein kinase Nek2 (Homo sapiens); conditions: at 1 µM
[6] = molecular target: Serine/threonine-protein kinase Nek6 (Homo sapiens) (UniProt Q9HC98); conditions: at 0.1 µM
Sequence of Serine/threonine-protein kinase Nek6 (Homo sapiens) (Q9HC98 whole entry): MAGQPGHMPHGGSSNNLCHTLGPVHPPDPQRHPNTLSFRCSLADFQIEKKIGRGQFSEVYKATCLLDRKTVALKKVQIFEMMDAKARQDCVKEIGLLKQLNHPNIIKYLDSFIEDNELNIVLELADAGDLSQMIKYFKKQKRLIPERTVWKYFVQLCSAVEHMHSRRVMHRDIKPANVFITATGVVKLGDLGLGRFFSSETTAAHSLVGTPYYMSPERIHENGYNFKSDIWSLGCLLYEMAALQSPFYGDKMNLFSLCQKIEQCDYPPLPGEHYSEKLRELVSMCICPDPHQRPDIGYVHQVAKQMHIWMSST

[7] = molecular target: Serine/threonine-protein kinase Nek6 (Homo sapiens) (UniProt Q9HC98); conditions: at 1 µM
[8] = molecular target: Serine/threonine-protein kinase Nek7 (Homo sapiens) (UniProt Q8TDX7); conditions: at 0.1 µM
Sequence of Serine/threonine-protein kinase Nek7 (Homo sapiens) (Q8TDX7 whole entry, looked up): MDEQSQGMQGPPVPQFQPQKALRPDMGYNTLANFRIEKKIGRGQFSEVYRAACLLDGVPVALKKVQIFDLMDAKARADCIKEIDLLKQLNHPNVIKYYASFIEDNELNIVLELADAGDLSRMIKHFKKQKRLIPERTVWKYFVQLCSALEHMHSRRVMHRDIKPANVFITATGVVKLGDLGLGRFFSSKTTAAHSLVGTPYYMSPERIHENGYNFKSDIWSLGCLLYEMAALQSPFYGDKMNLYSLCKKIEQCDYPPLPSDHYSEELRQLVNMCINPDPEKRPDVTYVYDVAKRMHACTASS

[9] = molecular target: Serine/threonine-protein kinase Nek7 (Homo sapiens) (UniProt Q8TDX7); conditions: at 1 µM
[10] = molecular target: T4, Serine/threonine-protein kinase Nek9 (Homo sapiens) (UniProt Q8TD19); conditions: at 0.1 µM;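 further: reported value is the mean percent inhibition of NEK9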
T4 sequence (whole entry): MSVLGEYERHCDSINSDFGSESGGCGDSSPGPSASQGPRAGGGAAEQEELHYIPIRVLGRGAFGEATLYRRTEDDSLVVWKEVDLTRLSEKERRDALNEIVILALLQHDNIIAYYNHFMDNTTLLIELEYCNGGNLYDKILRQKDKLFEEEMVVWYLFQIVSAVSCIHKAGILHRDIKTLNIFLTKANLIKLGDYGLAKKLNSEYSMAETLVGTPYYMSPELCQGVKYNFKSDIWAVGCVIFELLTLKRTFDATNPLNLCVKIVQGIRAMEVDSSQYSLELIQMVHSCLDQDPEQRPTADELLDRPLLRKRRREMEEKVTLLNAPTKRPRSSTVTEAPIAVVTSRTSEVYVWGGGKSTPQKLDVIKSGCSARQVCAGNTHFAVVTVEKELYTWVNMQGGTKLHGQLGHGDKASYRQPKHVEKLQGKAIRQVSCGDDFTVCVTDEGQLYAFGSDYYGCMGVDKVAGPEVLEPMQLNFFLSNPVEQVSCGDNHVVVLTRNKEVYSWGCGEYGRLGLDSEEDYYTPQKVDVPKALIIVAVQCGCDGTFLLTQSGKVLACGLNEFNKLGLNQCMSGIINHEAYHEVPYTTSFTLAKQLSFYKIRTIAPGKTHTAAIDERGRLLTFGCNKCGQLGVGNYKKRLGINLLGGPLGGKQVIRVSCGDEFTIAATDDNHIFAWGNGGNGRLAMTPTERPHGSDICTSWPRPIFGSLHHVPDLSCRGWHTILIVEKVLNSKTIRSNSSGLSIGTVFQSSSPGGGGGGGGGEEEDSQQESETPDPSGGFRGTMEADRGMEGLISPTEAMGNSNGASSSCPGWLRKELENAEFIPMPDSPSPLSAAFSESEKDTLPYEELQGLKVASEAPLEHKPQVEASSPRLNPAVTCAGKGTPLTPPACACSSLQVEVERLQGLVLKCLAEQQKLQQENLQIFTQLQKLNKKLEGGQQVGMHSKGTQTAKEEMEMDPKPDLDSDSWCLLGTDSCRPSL

Compound O=C(Nc1n[nH]c2nc(-c3ccco3)c(Br)cc12)C1CC1 has an inhibition [1] of 3.64%, an inhibition [2] of 2.9% and an inhibition [3] of 1.85%. For the same compound, the inhibition [4] was 4.03%, the inhibition [5] was 3.85% and the inhibition [6] was 3.21%. It also gave an inhibition [7] of 0.56%, an inhibition [8] of 4.18% and an inhibition [9] of 3.03%. For the same compound, the inhibition [10] was 1.02%.
